Measurements published in PubChem BioAssay AID1259389 (Center for Chemical Genomics, University of Michigan, 2018).
The campaign covered roughly 100,000 compounds. About 620 (0.62%) were called active. The sample holds actives, similar compounds and a random draw of the others, so the mix is not that of the screen. Rule for the calls: active = z-score of 3 or more in at least 2 runs; inactive = the rest.

Assay: TAR RNA-Tat peptide displacers, HIV-1, primary screen, biochemical, FRET, FAM/TAMRA-labeled Tat (AID 1259389)
Details: HIV-1 TAR RNA, Tat peptide displacement FRET; active compounds read high

SMILES | z-score
CCNc1nc(Nc2ccc(Cl)cc2C)c2cnn(C)c2n1 | 0.26 (inactive)
O=S(=O)(c1ccc(Cl)cc1)c1nnn2c1nc(NC1CCCC1)c1sccc12 | 7.09 (active)
CC1CCC(NC(=O)C2(C)Cn3c(cc4occc43)C(=O)N2CCN(C)C2CCCCC2)CC1 (configuration not stated) | 0.99 (inactive)
CC(C)NC(=O)c1sc(=S)n2c1[nH]c(=O)c1ccc(C(=O)NCCN(C)C)cc12 | 7.52 (active)
CCOc1ccc2nc(Nc3ncc4c(n3)CC(c3ccco3)CC4=O)nc(C)c2c1 (configuration not stated) | 13.8 (active)
COc1cccc(Nc2c(O)c(=O)c2=O)c1 | -0.8 (inactive)
Cc1cccc(NS(=O)(=O)c2ccc(-c3ccc(=O)[nH]n3)o2)c1C | 0.96 (inactive)
CCCc1cc(=O)[nH]c(Nc2cccc(Br)c2)n1 | 0.79 (inactive)
C=CCOc1ccc(C2c3c(oc4ccc(F)cc4c3=O)C(=O)N2CCOC)cc1 (configuration not stated) | 2.08 (inactive)
COC(=O)c1cc2n(n1)CC(C)(C(=O)NC1CCC(C)CC1)N(CCc1cccs1)C2=O (configuration not stated) | 0.65 (inactive)
c1ccc(-c2nnc3sc(-c4ccc5c(c4)OCCO5)nn23)cc1 | -0.37 (inactive)
COC(=O)C(=O)c1c(-c2ccc(Br)cc2)[nH]c2ccccc12 | 1.05 (inactive)
COc1cccc(C2Nc3cccc4cccc(c34)N2)c1 | 21.3 (active)
CN1CCN(c2cc(NCCCC(=O)O)c3c4c(onc24)-c2ccccc2C3=O)CC1 | 1.94 (inactive)
Cc1cc(NCc2cccs2)n2nc(Cc3cccc(F)c3)nc2n1 | 1.34 (inactive)
CCCCn1c(C)c(C)c2c1ncn1nc(Cc3ccc(OC)cc3)nc21 | 0.12 (inactive)
O=C(Cn1c(=O)sc2ccccc21)NCCC1=CCCCC1 | 0.76 (inactive)
Cn1c(=O)oc2cc(S(=O)(=O)N3CCC(C(=O)NCCC4=CCCCC4)CC3)ccc21 | -0.51 (inactive)
CCN1CCN(c2ncnc3sc(C(=O)N4CCC(N5CCCCC5)CC4)c(C)c23)CC1 | 1.72 (inactive)
COc1ccc(-c2nnc(-c3ccccc3)o2)cc1S(=O)(=O)N1CCc2ccccc2C1 | 0.08 (inactive)
CC(C)OC(=O)c1ccc(N2CC(O)=C(c3nc4ccccc4n3C)C2=N)cc1 | -0.32 (inactive)
Cc1nnc2sc(-c3ccco3)nn12 | -1.16 (inactive)
CC1CCN(S(=O)(=O)c2ccc3nc(Nc4cc(F)ccc4F)ccc3c2)CC1 | 1 (inactive)
Cc1[nH]c2ccccc2c1C(=O)C(=O)N(C)c1ccccc1 | -0.5 (inactive)
CCc1nc2nc(CSc3nnc(NC(=O)c4ccccc4)s3)cc(=O)n2[nH]1 | 2.53 (inactive)

SMILES | z-score
Cc1cc2c(cc3c(=O)n(CC(=O)NC4CCCC(C)C4C)ncn32)s1 (configuration not stated) | -0.21 (inactive)
COc1ccc(-c2cc(=O)c3c(O)cc(O[C@@H]4O[C@H](CO[C@@H]5O[C@@H](C)[C@H](O)[C@@H](O)[C@H]5O)[C@@H](O)[C@H](O)[C@H]4O)cc3o2)cc1O | 4.29 (inactive)
CCc1ccc(N2CCn3c2nc2c3c(=O)n(CC(=O)O)c(=O)n2C)cc1 | 3.43 (inactive)
COc1ncnc2sc(C(=O)O)c(C)c12 | 1.15 (inactive)
O=C1c2ccccc2S(=O)(=O)N1Cc1nnnn1-c1ccccc1 | 2.08 (inactive)
Cc1ccc2cc(-c3noc(CCC(N)=O)n3)c(=O)[nH]c2c1 | 6.88 (active)
CCC(C)N(CCNC(=O)Nc1cn(C)c(=O)c2ccccc12)Cc1ccco1 (configuration not stated) | 1.06 (inactive)
COc1cccc(-c2nc(-c3cc4cc(C)ccc4[nH]c3=O)no2)c1 | 0.22 (inactive)
CCCNS(=O)(=O)c1ccc2c(c1)CC(C)N2C(=O)C1CC1 (configuration not stated) | 0.52 (inactive)
CCN(CC)C(=O)Cn1c(-n2nc(C)cc2C)nc2c(c1=O)CCCC2 | 1.12 (inactive)
O=C1CSc2ccc(S(=O)(=O)NCc3ccccc3)cc2N1 | 0.46 (inactive)
Cc1cc(NS(=O)(=O)c2ccc(-n3cccn3)cc2)ccc1Br | 0.31 (inactive)
CCC(CC)C(=O)Nc1ccc(OCc2cc(=O)n3cccc(C)c3n2)cc1 | 2.07 (inactive)
O=C(Cn1nc(-c2ccccc2)c2cnc3cc4c(cc3c21)OCCO4)NC1CCCC1 | -0.04 (inactive)
CN1C(C(=O)NCc2ccccc2)=CC(c2ccc3c(c2)OCO3)=NS1(=O)=O | 3.21 (active)
CCc1ccc(Nc2nn3c(=O)c4cc5c(cc4nc3s2)OCO5)cc1 | 3.98 (inactive)
Oc1ccc2ncccc2c1C(Nc1ccccn1)c1cccc(Br)c1 (configuration not stated) | 10.7 (inactive)
O=C1C(=O)N(CCCN2CCOCC2)C(c2ccc(F)cc2)/C1=C(\O)c1ccc(F)cc1 (configuration not stated) | -0.23 (inactive)
CCOc1ccc(-c2nc3c(s2)CN(S(=O)(=O)c2cccc4nsnc24)CC3)cc1 | 0.4 (inactive)
CCC1Sc2ccc(S(=O)(=O)CCC(=O)NCCc3sccc3C)cc2NC1=O (configuration not stated) | -0.87 (inactive)
O=C1COc2cc(S(=O)(=O)CCC(=O)N3CCCC3)c(Cl)cc2N1 | 0.78 (inactive)
O=C(CSc1nnc2scc(-c3ccccc3)n12)N1CCOCC1 | 0.4 (inactive)
COc1ccc(-c2nc3sccn3c2Nc2ccc(Cl)cc2)cc1 | 0.26 (inactive)
Cc1nc2ccccc2n1CCNS(=O)(=O)c1ccc2c(c1)oc(=O)n2C | 3.26 (active)
COc1ccc(Cl)cc1N1CC(O)=C(c2nc3ccccc3n2C)C1=N | 0.34 (inactive)

SMILES | z-score
C[C@@H]1O[C@@H](O[C@H]2[C@@H](Oc3cc(O)c4c(c3)O[C@H](c3ccc(O)cc3)CC4=O)O[C@H](CO)[C@@H](O)[C@@H]2O)[C@H](O)[C@H](O)[C@H]1O | 2.09 (inactive)
CN(C)CCCNc1oc(-c2ccc(S(=O)(=O)N3CCc4ccccc4C3)cc2)nc1C#N | 11.4 (active)
Cc1cccc(C)c1OCc1cc(=O)n2nc(-c3ccco3)sc2n1 | 36.5 (active)
COc1cccc(-c2n[nH]c3c2C(c2cccs2)NC3=O)c1 (configuration not stated) | 0.03 (inactive)
Cc1cc(-c2ccc(S(=O)(=O)N3CCc4ccccc4C3)s2)on1 | 0.06 (inactive)
CC(CNc1c(-c2ccc(Cl)cc2)c(=O)c1=O)c1ccccc1 (configuration not stated) | -0.61 (inactive)
COc1ccc(-n2c(=O)[nH]c(=O)c3sc(NC(=O)Nc4ccccc4)nc32)cc1 | -0.15 (inactive)
Cc1c2c(c(O)c3c(O)cccc13)C(=O)OC2[C@@H]1C(N(C)C)C(O)=C(C(N)=O)C(=O)[C@H]1O (some centres not stated) | 31 (active)
O=C(CSc1ccc(-c2cccs2)nn1)Nc1ccc(Br)cc1 | 2.14 (inactive)
COC(=O)c1ccc(N2CSC3=C(C#N)C(c4ccc(Cl)cc4)CC(=O)N3C2)cc1 (configuration not stated) | -0.23 (inactive)
O=C(NC1CCCC1)c1ccc2c(=O)[nH]c3c(C(=O)NCC4CCCO4)sc(=S)n3c2c1 (configuration not stated) | 9.34 (inactive)
COc1cc(C2OC(c3ccc(Br)cc3)=NN2C(C)=O)ccc1OC(C)=O (configuration not stated) | 1.63 (inactive)
Cc1cc(=O)oc2c1c(C)nn2-c1cccc(Br)c1 | 2.1 (inactive)
COc1ccc(N2CSC3=C(C#N)C(c4cccc(Br)c4)CC(=O)N3C2)cc1 (configuration not stated) | -0.77 (inactive)
CCOC(=O)C1=C(C)NC2=C(C(=O)C(C(=O)OC)C(C)C2)C1c1ccc(C)s1 (configuration not stated) | 1.89 (inactive)
O=C1CCCC2=C1C(c1cccs1)N(C(=O)CCC(=O)N1CCOCC1)c1ccccc1N2 (configuration not stated) | 0.78 (inactive)
C#CCSc1nc2c(c(=O)[nH]1)C(c1ccc(O)c(O)c1)CC(=O)N2 (configuration not stated) | 26.9 (active)
O=C(CSc1nnc2c3ccccc3nc(-c3ccccc3)n12)Nc1ccccc1 | 0.64 (inactive)
Cc1ccsc1CCNC(=O)CCS(=O)(=O)c1ccc2c(c1)CC(C)N2C(=O)C1CC1 (configuration not stated) | -0.02 (inactive)
O=C(Nc1nc2nc(-c3ccccc3)cc(=O)n2[nH]1)C1CC1 | 2.82 (inactive)
Cc1nn(C)c(C)c1CNC(=O)Cn1c(-c2cccs2)cc2cc(Cl)ccc21 | 0.84 (inactive)
CCNc1nc(NCCN(C)C)nc2c1cnn2C | 1.49 (inactive)
O=C(c1cc(-c2ccccc2)n[nH]1)N1CCn2c1nc1ccccc12 | 0.42 (inactive)
CCC(C)NC(=O)c1ccc2c(=O)n(C)c3n[nH]c(=O)n3c2c1 (configuration not stated) | -1.23 (inactive)
O=C(NCc1cccnc1)c1ccc(CN2CC(=O)N3CCCC3C2=O)cc1 (configuration not stated) | 1.95 (inactive)

SMILES | z-score
Cc1cc2nc(COC(=O)c3ccccc3Cl)cc(=O)n2o1 | 0.42 (inactive)
Cc1nc2c3cccnc3nn2c(C)c1CCC(=O)NC1CCCCC1 | 0.03 (inactive)
Cc1nc(-c2ccc(C)c(S(=O)(=O)Nc3ccc(Cl)cc3F)c2)cs1 | 1.67 (inactive)
Oc1ccc(C2Nc3cccc4cccc(c34)N2)cc1 | 4.86 (active)
CC1CCCC(NC(=O)C(C)n2ncn3cccc3c2=O)C1C (configuration not stated) | 11 (active)
Brc1ccccc1C1Nc2cccc3cccc(c23)N1 | 5.65 (active)
COc1ccccc1C1Nc2ccc(C(=O)O)cc2C2C3CCC(C3)C12 (configuration not stated) | 8.02 (inactive)
CCOC(=O)c1noc2nc(C)nc(Nc3ccccc3)c12 | 0.17 (inactive)
Cc1ccc(S(=O)(=O)Nc2cccc(-c3cn4ccccc4n3)c2)cc1C | 0.58 (inactive)
Cc1cc2c3c([nH]c2cc1S(=O)(=O)Nc1ccccc1F)CC(C)(C)CC3=O | 0.08 (inactive)
Cc1nc(S(=O)(=O)Nc2ccc(C(C)C)cc2)cn1C | 1.64 (inactive)
O=C(CSc1nnc(-c2ccco2)c(-c2ccco2)n1)Nc1ccc(Br)cc1 | 24.6 (active)
Cc1nc2nc(Cc3ccccc3)[nH]n2c(=O)c1C | 2.84 (inactive)
CCn1c(C(C)N2CCCCC2)nc2ccccc21 (configuration not stated) | 1 (inactive)
CCOC(=O)N1CCN(c2cc(NCCO)c3c4c(onc24)-c2ccccc2C3=O)CC1 | 2.61 (inactive)
C=C(C)Cn1c(CN2CCOCC2)nc2ccccc21 | 0.03 (inactive)
O=C(O)c1ccc2c(=O)[nH]c3c(C(=O)NC4CCCCC4)sc(=S)n3c2c1 | 10.3 (active)
CC(C)OCCCNc1c(-c2ccc(C(C)C)cc2)c(=O)c1=O | 10.9 (active)
CNC(=O)c1c(NC(=O)CCSc2ccccc2)sc2c1CCC2 | 0.4 (inactive)
O=C(NCc1ccc2c(c1)OCO2)c1sc(=S)n2c1[nH]c(=O)c1ccccc12 | 8.38 (active)
Cc1ccc(C2CC(c3cccc(C)c3)n3nc(N)nc3N2)cc1 (configuration not stated) | 0.73 (inactive)
CCc1cccc(NS(=O)(=O)c2ccc(/C=C/c3onc(C)c3[N+](=O)[O-])cc2)c1 | 1.16 (inactive)
